# Assay results published in PMC12136788.
# Over roughly 24,000 sequences, “enrichment r” has its median near 0.99; the highest 2% begin near 3.7. A selection follows.
# T1: UNK ZnF1-3 (human, UniProt Q9C0B0 31-174)
# T1 sequence: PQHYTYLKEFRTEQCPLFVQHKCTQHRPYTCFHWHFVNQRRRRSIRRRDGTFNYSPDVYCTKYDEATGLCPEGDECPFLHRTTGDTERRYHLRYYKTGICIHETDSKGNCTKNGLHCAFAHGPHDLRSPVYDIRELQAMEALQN
# B1: 12329608_12331292_3055_3pUTR_ENSMUSG00000032625_ENSMUST00000046121|mouse|control|control (ssRNA)
# RNA: GGGAGUUCUACAGUCCGACGAUCGAGGGUACAAAUGAGAGUUUUUACAUUUUUCCUUCUUUUUACUUUUCCCAACAAUAGCACGCUUUCUGGUCCUAACUGCACCGCAGUCUCCGUUGCAUGAAGAAAACUUGGACCAGCUGGCAACAGAGGAUUGAGCAUCA
# B2: chr7:28421298:28421299:+_ENSMUSG00000004056_ENSMUST00000051356|mus_hu|FALSE|FALSE (ssRNA)
# RNA: GGGAGUUCUACAGUCCGACGAUCCAUCAUCUCGUACAUGACCACACCCAGCCCCCACCAGUCCACGGCCCGGCCAUAGUCAUUGUCCUCCAGCACCUCAGGCGCCAGGUACUCCGGGGUCCCACAGAAGGUUUUCAUGGUGGCCAACAGAGGAUUGAGCAUCA
# B3: chr7:151048522:151048523:+_ENSG00000013374_ENST00000566856|hu_mus|hu_hu_hu_mus_True|48_108 (ssRNA)
# RNA: GGGAGUUCUACAGUCCGACGAUCCUGCUUCUUAUUUAUUACGAUCUUGAUGUAAUUUUCUUGAAAUCCGAAAGUUUCAGCUAUUUGGGACCUCAGUUCUCUACCAGUGACAUGCAAGCGGGUCUCCAACAAGCUUUUCUUAUCCAACAGAGGAUUGAGCAUCA
# B4: chr7:52357369:52357370:-_ENSMUSG00000003420_ENSMUST00000003512|mus_hu|FALSE|FALSE (ssRNA)
# RNA: GGGAGUUCUACAGUCCGACGAUCGUGCUCCCGCAGGCGGUGCGGGCAGGAGAAUAGCAGGAAGGUGAGCUCCUUGUUGGCCGCCUUGUCCUGCUGCUGCCACCGCUGACUGAUAGCCAGGGCCUCGGGCCAGUCCCCACCCCACAACAGAGGAUUGAGCAUCA
# B5: chr5:132440482:132440483:+_ENSG00000170606_ENST00000304858|hu_hu|FALSE|FALSE (ssRNA)
# RNA: GGGAGUUCUACAGUCCGACGAUCUUAAAGCAUAAUUAGAGCUCCUGCCAUGUAAGUCAUAAUGAAAAGUCUGCUGGAUAGCUAGAGCUGUAGCUAUAGCUCAACUUUCCAAAACAAACUUAUUCUUGUAGACACAUGGUUAAACAACAGAGGAUUGAGCAUCA
# B6: chr8:101271117:101271118:-_ENSG00000034677_ENST00000519449|hu_mus|motif|central (ssRNA)
# RNA: GGGAGUUCUACAGUCCGACGAUCGCAAUCACUGGAGCCGUGACUACAGGACGUUCUCAUGCUUUCUAAGUCUGAGCAGCGGAAUUCAGAAAAAUGACUGGAGUGGGAAUCUGCUACAGACGGCAUGCUGUCACUGAGGGAUGGCAACAGAGGAUUGAGCAUCA
# B7: 46683936_46684056_841_CDS_ENSMUSG00000033319_ENSMUST00000036226|mouse|control|control (ssRNA)
# RNA: GGGAGUUCUACAGUCCGACGAUCUCGAAGAGGAGUUGAGUUGGUUAAAGUCGUGUUGUUGACAGAUGCUCCGUGAUUUAACAAAGACUGGACAACCUUCAGAUGUCCUGCUGCAGAAGCGGCCCAUAAAGGGGGGGCCCCCUCCAACAGAGGAUUGAGCAUCA
# B8: chr22:36164377:36164378:-_ENSG00000100320_ENST00000405409|hu_mus|FALSE|FALSE (ssRNA)
# RNA: GGGAGUUCUACAGUCCGACGAUCACGGCCCUCUACCACGGUGCCGUGCAAUUUCUCCCUGGCCCUGUCUGCAUCAGCACUAUUCUCGAAAGUUACGAACCCGAAUCCCUUGGAGCCGCGCUCAUUAAAGAUUAUUUCCACAUCCAACAGAGGAUUGAGCAUCA
# B9: chr17:3572670:3572671:+_ENSG00000127774_ENST00000248378|hu_hu|FALSE|FALSE (ssRNA)
# RNA: GGGAGUUCUACAGUCCGACGAUCGUAGGUGAAGAGGCCCCCGAUGAGGCCUCCUGUAAAGAGAGGUCUCCGUGAUUUGAAAUAUUUGUUCCACCUCCUUCCCGCCUUGAGAAUGAGGAGCAGGGAGAGCAGGACGGAGGCGAGCAACAGAGGAUUGAGCAUCA
# B10: chr2:47387770:47387771:-_ENSG00000143933_ENST00000272298|hu_mus|hu_hu_hu_mus_True|1_38 (ssRNA)
# RNA: GGGAGUUCUACAGUCCGACGAUCAAGGUUUAAGGACAAUGACAGUAAGAUAAGGGAAGAAAACAUGGAGGAAUGAAGUCCUAAUUACUAUACAUGCAUAUUUUUUUACAGUAGGGGGGGGGAACCUUUUACAGAUAUUACAAACAACAGAGGAUUGAGCAUCA
# B11: chr9:35286173:35286174:+_ENSMUSG00000038119_ENSMUST00000042842|mus_mus|FALSE|FALSE (ssRNA)
# RNA: GGGAGUUCUACAGUCCGACGAUCAGUAUUAUUGUUACUUGAUGGAACAUACGUCCAUUUCAGCAUGAUCUGAGUGUCGCUAACAGCCUCUGUGUAUGCGAUGUGAGGUCCAGUUAUUGGGCGAUUGGAAAAACGAUUUGGGAACAACAGAGGAUUGAGCAUCA
# B12: chrX:98862621:98862622:+_ENSMUSG00000034160_ENSMUST00000044475|mus_hu|mus_mus_mus_hu_False|58_88 (ssRNA)
# RNA: GGGAGUUCUACAGUCCGACGAUCCUGCAUCUCCUUUAGAGUGUUUCCCAUAUUGGAGUAGGCAUCAGCAAAGGUAGGACUAAUUCGAAUAGCCUCCUUAUAAUGCAUCAGAGCUUCCUGCAGUUUUCCCUGCUGCUGCAGUACCAACAGAGGAUUGAGCAUCA
# B13: chr2:32089778:32089779:+_ENSMUSG00000039262_ENSMUST00000036691|mus_hu|FALSE|FALSE (ssRNA)
# RNA: GGGAGUUCUACAGUCCGACGAUCUAAACAAGCUGCACAUUACACCUCUAGCCAUCGUCUGCCCUUUCAAAUAUCUGGUCUACAUGGAAAGACAAAGAGGAAAGGCCAAAACAUAAACAAAAGGAAACAAAAACAAAACACAACCAACAGAGGAUUGAGCAUCA
# B14: chr5:28742860:28742861:+_ENSMUSG00000048271_ENSMUST00000114884|mus_mus|FALSE|FALSE (ssRNA)
# RNA: GGGAGUUCUACAGUCCGACGAUCAGAAUCUCUUGAAAAAGAAAAGGUGAGAUUUCCUCCUCAAGAAGAGUAUCAAUAUAAUAAGGAUUUAACAAAUGUGGCCAAGCCAAGGGCAGCAUAAGGUUAUGUUCAGGUAAGCAGCUGCAACAGAGGAUUGAGCAUCA
# Molecular target: T1, UNK ZnF1-3
# Assay: nsRBNS (natural sequence RNA bind-n-seq); RBNS binding buffer (assumed for nsRBNS): 25 mM Tris pH 7.5, 150 mM KCl, 3 mM MgCl2, 0.01% Triton X-100, 500 ug/ml BSA, 20 U/ml SUPERase-In, 4 C; UNK is unkempt and MSI1 is Musashi-1; names of the RNAs are library labels; protein concentration not given here; high values mean tight binding
row,Binder,binding signal [enrichment R]
1,B1,0.4
2,B2,1.8
3,B3,0.712
4,B4,0.754
5,B5,0.424
6,B6,1.45
7,B7,1.3
8,B8,1.19
9,B9,1.1
10,B10,2.41
11,B11,0.899
12,B12,0.89
13,B13,2.59
14,B14,1.72
